# According to the supplement of paper PMC10849652:
# Targets with a hit are over-represented here; the source holds about 7,900 in all. About 0.6% of all pairs of compound and target were hits. Unmarked numbers belong to inactive results.
# Compound: CCCS(=O)(=O)Nc1ccc(F)c(C(=O)c2c[nH]c3ncc(Cl)cc23)c1F
# Assay: log2 fold change, soluble protein after heating vs DMSO (PISA); higher = thermal stabilisation; K562 cells, 10 uM, 30 min; active = over 0.2 and 3.5 SD of the protein, either way, in both replicates (recomputed)
# Procedure, shortened: (§1)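 K562 cells at 2×10^6 cells/mL were treated for 30 min with 10 μM compound, and aliquots were heated for 3 min over 48°C-58°C before pooling. Extraction used PBS with 0.5% NP-40 at 4°C, and soluble protein was the supernatant after 21,000xg for 90 min, measured by TMTpro 16plex LC-MS/MS with channel sums equalised. Thermal stability values, relative to control samples and from duplicates, are log2 fold changes.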
# UniProt Q9NVI1, sequence (Q9NVI1 whole entry, looked up): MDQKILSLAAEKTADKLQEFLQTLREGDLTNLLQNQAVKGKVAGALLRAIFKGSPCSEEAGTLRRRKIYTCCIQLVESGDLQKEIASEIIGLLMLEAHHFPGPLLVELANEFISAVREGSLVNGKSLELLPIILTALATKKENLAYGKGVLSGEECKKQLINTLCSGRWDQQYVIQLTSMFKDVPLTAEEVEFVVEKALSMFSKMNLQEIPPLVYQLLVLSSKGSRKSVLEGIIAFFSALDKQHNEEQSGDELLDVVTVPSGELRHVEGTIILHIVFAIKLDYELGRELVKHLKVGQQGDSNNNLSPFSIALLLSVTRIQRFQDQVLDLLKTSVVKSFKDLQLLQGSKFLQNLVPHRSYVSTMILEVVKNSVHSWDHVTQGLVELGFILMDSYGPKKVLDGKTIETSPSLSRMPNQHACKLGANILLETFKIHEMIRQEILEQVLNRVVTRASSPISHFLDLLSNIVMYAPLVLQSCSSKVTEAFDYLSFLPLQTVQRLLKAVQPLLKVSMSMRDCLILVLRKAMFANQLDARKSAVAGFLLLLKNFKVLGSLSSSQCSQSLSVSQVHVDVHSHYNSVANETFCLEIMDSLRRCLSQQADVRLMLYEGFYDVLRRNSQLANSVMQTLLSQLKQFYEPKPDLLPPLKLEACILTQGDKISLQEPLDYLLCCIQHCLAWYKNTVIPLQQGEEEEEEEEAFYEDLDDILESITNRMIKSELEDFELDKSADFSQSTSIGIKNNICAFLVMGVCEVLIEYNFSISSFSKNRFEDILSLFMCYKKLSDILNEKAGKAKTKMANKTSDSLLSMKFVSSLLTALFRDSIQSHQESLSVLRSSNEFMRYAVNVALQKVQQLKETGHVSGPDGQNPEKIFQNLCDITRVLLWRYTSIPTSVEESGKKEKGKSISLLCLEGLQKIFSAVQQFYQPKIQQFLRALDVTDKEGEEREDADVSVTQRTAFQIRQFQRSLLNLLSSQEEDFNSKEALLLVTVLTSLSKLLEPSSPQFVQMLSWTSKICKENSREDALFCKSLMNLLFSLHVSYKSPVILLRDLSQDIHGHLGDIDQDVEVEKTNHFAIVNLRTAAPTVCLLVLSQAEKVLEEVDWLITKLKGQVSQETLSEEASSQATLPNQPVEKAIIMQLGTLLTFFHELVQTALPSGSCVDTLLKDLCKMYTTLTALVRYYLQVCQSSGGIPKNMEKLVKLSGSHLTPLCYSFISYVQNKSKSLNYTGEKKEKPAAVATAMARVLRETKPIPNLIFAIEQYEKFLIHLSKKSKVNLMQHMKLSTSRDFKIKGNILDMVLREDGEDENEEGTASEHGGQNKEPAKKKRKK
# UniProt P39748, sequence (P39748 whole entry, looked up): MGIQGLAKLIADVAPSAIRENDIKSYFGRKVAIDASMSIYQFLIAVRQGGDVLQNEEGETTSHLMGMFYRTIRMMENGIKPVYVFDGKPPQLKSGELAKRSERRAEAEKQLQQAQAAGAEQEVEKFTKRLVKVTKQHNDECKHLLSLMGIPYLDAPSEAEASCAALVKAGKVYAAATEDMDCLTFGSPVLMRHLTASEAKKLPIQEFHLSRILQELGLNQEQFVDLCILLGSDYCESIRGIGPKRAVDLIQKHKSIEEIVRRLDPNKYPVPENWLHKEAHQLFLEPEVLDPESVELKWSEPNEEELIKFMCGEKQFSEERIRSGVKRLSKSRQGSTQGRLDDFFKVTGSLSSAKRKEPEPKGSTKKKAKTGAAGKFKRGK
# UniProt P55795, sequence (P55795 whole entry, looked up): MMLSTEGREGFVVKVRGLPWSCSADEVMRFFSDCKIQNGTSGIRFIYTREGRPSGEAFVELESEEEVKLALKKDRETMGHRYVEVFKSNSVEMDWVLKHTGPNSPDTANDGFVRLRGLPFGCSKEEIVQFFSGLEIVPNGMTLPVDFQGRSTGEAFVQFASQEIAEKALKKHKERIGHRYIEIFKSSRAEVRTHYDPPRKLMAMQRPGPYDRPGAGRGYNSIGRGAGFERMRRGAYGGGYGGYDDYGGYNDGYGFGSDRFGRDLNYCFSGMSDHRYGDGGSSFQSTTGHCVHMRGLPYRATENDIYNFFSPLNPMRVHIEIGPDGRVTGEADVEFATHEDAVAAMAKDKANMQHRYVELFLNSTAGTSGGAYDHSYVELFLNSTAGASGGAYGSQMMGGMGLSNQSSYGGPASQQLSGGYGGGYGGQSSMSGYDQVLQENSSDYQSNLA
# UniProt P36969, sequence (P36969 whole entry, looked up): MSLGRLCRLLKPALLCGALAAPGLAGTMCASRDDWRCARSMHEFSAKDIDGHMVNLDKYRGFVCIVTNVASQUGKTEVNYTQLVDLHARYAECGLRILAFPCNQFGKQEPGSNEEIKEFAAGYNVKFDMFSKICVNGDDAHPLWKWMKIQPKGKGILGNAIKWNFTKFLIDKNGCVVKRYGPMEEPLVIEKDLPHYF
# UniProt Q9NZC3, sequence (Q9NZC3 whole entry, looked up): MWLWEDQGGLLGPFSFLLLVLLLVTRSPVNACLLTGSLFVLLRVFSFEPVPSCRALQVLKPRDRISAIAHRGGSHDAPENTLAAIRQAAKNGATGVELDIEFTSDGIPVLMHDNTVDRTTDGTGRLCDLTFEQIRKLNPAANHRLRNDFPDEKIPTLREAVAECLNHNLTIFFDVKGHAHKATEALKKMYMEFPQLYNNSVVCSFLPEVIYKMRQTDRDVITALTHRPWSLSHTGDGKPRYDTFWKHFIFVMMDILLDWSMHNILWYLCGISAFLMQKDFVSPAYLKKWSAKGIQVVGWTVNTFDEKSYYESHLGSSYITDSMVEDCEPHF
# UniProt Q9UJY4, sequence (Q9UJY4 whole entry, looked up): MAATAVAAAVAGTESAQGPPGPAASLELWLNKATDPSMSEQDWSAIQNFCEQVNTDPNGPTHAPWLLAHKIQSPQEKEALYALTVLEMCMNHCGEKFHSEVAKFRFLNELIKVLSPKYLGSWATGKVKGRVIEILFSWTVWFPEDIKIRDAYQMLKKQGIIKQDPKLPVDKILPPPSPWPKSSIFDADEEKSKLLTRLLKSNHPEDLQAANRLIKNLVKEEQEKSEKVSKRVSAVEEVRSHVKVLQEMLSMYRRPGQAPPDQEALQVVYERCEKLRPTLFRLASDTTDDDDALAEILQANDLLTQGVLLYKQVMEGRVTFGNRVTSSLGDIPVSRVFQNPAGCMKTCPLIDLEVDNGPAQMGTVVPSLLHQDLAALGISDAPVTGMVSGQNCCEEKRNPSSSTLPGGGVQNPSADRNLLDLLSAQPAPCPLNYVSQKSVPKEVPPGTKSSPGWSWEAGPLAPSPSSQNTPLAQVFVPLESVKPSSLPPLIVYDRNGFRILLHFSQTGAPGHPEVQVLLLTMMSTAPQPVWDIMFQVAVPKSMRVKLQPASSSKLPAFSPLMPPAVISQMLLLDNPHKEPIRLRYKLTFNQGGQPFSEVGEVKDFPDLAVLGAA
# UniProt O14976, sequence (O14976 whole entry, looked up): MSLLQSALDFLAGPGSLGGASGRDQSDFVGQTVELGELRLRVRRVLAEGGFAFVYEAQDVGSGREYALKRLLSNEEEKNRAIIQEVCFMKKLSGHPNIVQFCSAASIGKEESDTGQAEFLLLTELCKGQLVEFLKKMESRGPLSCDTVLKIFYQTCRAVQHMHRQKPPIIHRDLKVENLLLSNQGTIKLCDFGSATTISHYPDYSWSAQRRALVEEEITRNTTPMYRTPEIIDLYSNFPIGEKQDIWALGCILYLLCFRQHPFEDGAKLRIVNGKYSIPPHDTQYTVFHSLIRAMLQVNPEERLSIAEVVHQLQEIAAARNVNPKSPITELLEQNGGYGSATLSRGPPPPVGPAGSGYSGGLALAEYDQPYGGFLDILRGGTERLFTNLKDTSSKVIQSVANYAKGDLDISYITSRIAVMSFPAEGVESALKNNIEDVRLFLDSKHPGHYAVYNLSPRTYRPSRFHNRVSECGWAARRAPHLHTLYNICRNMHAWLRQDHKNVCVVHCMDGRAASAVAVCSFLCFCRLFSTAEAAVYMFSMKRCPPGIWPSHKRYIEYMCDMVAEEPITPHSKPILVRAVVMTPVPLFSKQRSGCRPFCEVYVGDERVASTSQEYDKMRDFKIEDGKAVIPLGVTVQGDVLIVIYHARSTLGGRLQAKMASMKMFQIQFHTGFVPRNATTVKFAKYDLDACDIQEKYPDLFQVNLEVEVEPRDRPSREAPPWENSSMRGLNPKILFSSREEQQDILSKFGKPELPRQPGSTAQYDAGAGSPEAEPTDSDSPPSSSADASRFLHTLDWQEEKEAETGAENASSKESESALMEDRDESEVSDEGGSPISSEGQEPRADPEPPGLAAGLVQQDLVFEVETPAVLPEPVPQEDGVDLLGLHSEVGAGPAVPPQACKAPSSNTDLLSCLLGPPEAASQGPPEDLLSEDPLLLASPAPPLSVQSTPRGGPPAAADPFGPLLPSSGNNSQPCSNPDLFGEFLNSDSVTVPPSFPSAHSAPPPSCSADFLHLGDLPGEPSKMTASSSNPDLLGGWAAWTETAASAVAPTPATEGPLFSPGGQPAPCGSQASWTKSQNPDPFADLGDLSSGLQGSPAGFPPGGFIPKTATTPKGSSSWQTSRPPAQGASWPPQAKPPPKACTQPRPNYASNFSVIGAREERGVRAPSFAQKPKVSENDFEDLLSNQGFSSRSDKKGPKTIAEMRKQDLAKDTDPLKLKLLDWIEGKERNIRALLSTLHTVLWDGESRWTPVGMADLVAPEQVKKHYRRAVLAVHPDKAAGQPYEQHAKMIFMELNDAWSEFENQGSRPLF
# UniProt P37268, sequence (P37268 whole entry, looked up): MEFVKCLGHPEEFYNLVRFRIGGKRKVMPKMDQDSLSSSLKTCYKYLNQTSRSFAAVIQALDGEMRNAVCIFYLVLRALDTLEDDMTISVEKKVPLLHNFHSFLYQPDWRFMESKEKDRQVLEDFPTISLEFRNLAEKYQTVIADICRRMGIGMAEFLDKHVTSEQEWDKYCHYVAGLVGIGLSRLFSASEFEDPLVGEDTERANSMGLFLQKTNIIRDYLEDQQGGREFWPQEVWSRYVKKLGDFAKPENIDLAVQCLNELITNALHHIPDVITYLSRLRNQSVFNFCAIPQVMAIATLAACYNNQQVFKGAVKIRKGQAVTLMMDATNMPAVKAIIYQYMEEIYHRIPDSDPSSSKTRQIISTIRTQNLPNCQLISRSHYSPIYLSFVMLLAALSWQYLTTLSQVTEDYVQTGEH
row,Target,log2 fold change
1,FAT1 (UniProt Q14517),-0.051
2,GAB2 (UniProt Q9UQC2),-0.349
3,GLCCI1 (UniProt Q86VQ1),-0.035
4,FANCI (UniProt Q9NVI1),0.087
5,GALNT11 (UniProt Q8NCW6),-0.035
6,FDPS (UniProt P14324),-0.001
7,HDAC1 (UniProt Q13547),0.14
8,HDAC2 (UniProt Q92769),0.019
9,HDAC7 isoform 5 (UniProt Q8WUI4),-0.009
10,GEMIN2 (UniProt O14893),-0.023
11,HPCAL1 (UniProt P37235),0.005
12,FCHO1 (UniProt O14526),0.037
13,HIP1R (UniProt O75146),0.036
14,HADHB (UniProt P55084),-0.042
15,GHDC (UniProt Q8N2G8),-0.044
16,FEN1 (UniProt P39748),0.022
17,GOPC (UniProt Q9HD26),-0.128
18,FDFT1 (UniProt P37268),0.092

row,Target,log2 fold change
1,GDE1 (UniProt Q9NZC3),-0.009
2,ICMT (UniProt O60725),-0.103
3,GAK (UniProt O14976),0.114
4,GSTP1 (UniProt P09211),-0.006
5,FOXO3 (UniProt O43524),0.017
6,FDXR isoform 7 (UniProt P22570),0.024
7,HNRNPH2 (UniProt P55795),0.208
8,GLIPR2 (UniProt Q9H4G4),-0.014
9,FIBP (UniProt O43427),0.089
10,HNRNPC isoform 2 (UniProt P07910),-0.191
11,FBXO7 (UniProt Q9Y3I1),-0.022
12,GPS2 (UniProt Q13227),-0.01
13,GGA2 (UniProt Q9UJY4),0.017
14,GMEB1 (UniProt Q9Y692),0.154
15,FANCD2 isoform 1 (UniProt Q9BXW9),0.099
16,GPX4 (UniProt P36969),0.005
17,IFITM3 (UniProt Q01628),0.2

# Compound: CCCc1cc(C)[nH]c(=O)c1CNC(=O)c1cc(-c2ccnc(N3CCN(C)CC3)c2)cc2c1cnn2C(C)C
# Assay: as above
# Procedure, shortened: as §1
row,Target,log2 fold change
1,FAT1 (UniProt Q14517),-0.067
2,GAB2 (UniProt Q9UQC2),0.099
3,GLCCI1 (UniProt Q86VQ1),0.033
4,FANCI (UniProt Q9NVI1),0.009
5,GALNT11 (UniProt Q8NCW6),-0.002
6,FDPS (UniProt P14324),-0.005
7,HDAC1 (UniProt Q13547),-0.118
8,HDAC2 (UniProt Q92769),-0.018
9,HDAC7 isoform 5 (UniProt Q8WUI4),-0.014
10,GEMIN2 (UniProt O14893),0.029
11,HPCAL1 (UniProt P37235),-0.076
12,FCHO1 (UniProt O14526),-0.003
13,HIP1R (UniProt O75146),-0.006
14,HADHB (UniProt P55084),0.113
15,GHDC (UniProt Q8N2G8),-0.011
16,FEN1 (UniProt P39748),-0.03
17,GOPC (UniProt Q9HD26),0.244
18,FDFT1 (UniProt P37268),0.1

row,Target,log2 fold change
1,GDE1 (UniProt Q9NZC3),0.064
2,ICMT (UniProt O60725),0.064
3,GAK (UniProt O14976),0.17
4,GSTP1 (UniProt P09211),-0.1
5,FOXO3 (UniProt O43524),-0.159
6,FDXR isoform 7 (UniProt P22570),0.059
7,HNRNPH2 (UniProt P55795),0.095
8,GLIPR2 (UniProt Q9H4G4),0.028
9,FIBP (UniProt O43427),0
10,HNRNPC isoform 2 (UniProt P07910),0.028
11,FBXO7 (UniProt Q9Y3I1),-0.026
12,GPS2 (UniProt Q13227),0.026
13,GGA2 (UniProt Q9UJY4),-0.059
14,GMEB1 (UniProt Q9Y692),0.047
15,FANCD2 isoform 1 (UniProt Q9BXW9),-0.031
16,GPX4 (UniProt P36969),-0.027
17,IFITM3 (UniProt Q01628),0.218
